Experimental data reported in article PMC5540273 (PLoS ONE, 2017).

How the values were obtained:
Settings in all cases: concentration: 1 μM, replicates: in singlicate; n = 1
CTK = system: T1, CTK
T1 construct: gene MATK

DAPK1 = system: DAPK1
DAPK2 = system: DAPK2
DAPK3 = system: DAPK3
DCAMKL1 = system: T2, DCAMKL1
T2 construct: gene DCLK1

DCAMKL2 = system: T3, DCAMKL2
T3 construct: gene DCLK2

DCAMKL3 = system: T4, DCAMKL3
T4 construct: gene DCLK3

DDR1 = system: DDR1
DDR2 = system: DDR2
DLK = system: T5, DLK
T5 construct: gene MAP3K12

DMPK2 = system: T6, DMPK2
T6 construct: gene CDC42BPG

DMPK = system: DMPK
DRAK1 = system: T7, DRAK1
T7 construct: gene STK17A

DRAK2 = system: T8, DRAK2
T8 construct: gene STK17B

DYRK1A = system: DYRK1A
DYRK1B = system: DYRK1B
DYRK2 = system: DYRK2
EGFR = system: EGFR
EIF2AK1 = system: EIF2AK1
EPHA1 = system: EPHA1
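Also: KINOMEscan kinase panel screen.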

Compound | %Inh (CTK) [%] | %Inh (DAPK1) [%] | %Inh (DAPK2) [%] | %Inh (DAPK3) [%] | %Inh (DCAMKL1) [%] | %Inh (DCAMKL2) [%] | %Inh (DCAMKL3) [%] | %Inh (DDR1) [%] | %Inh (DDR2) [%] | %Inh (DLK) [%] | %Inh (DMPK2) [%] | %Inh (DMPK) [%] | %Inh (DRAK1) [%] | %Inh (DRAK2) [%] | %Inh (DYRK1A) [%] | %Inh (DYRK1B) [%] | %Inh (DYRK2) [%] | %Inh (EGFR) [%] | %Inh (EIF2AK1) [%] | %Inh (EPHA1) [%]
COc1nccc(-c2c(-c3ccc(F)cc3)ncn2CCCN2CCOCC2)n1 [SB-282852] | 22 | 5 | 0 | 22 | 35 | 0 | 11 | 0 | 35 | 18 | 0 | 8 | 0 | 0 | 0 | 61 | 10 | 8 | 8 | 0
CCn1c(-c2ccccc2)nc2cnccc21 [SB-733416] | 6 | 0 | 0 | 18 | 15 | 1 | 33 | 16 | 13 | 16 | 0 | 0 | 32 | 12 | 23 | 0 | 0 | 37 | 0 | 22
Cc1ccc(NC(=O)Nc2ccc(Cl)cc2)cc1-c1ccc(C(=O)Nc2ccncc2)cc1 [GSK1398472] | 0 | 16 | 0 | 15 | 18 | 0 | 0 | 99.8 | 64 | 0 | 63 | 0 | 3 | 0 | 19 | 0 | 0 | 24 | 0 | 12
Fc1ccc(-c2nc3n(c2-c2ccncc2)CCS3)cc1 [GI98581] | 0 | 0 | 0 | 0 | 0 | 21 | 30 | 54 | 54 | 26 | 82 | 16 | 0 | 0 | 15 | 13 | 24 | 32 | 0 | 8
Cn1cncc1-c1cc2c(Nc3ccc(OCc4ccccc4)cc3)ncnc2cn1 [GW281179] | 0 | 0 | 0 | 7 | 20 | 14 | 0 | 9 | 0 | 27 | 0 | 0 | 93 | 5 | 19 | 21 | 3 | 100 | 0 | 14
COc1ccc(-c2coc3ccc(-c4nnc(C)o4)cc23)cc1 | 0 | 0 | 1 | 0 | 15 | 0 | 13 | 0 | 0 | 0 | 0 | 0 | 0 | 0 | 40 | 0 | 0 | 0 | 0 | 0
NS(=O)(=O)c1cccc(N/C=C2\C(=O)Nc3ccc(S(=O)(=O)Cc4c(Cl)cccc4Cl)cc32)c1 [GSK398099] | 0 | 100 | 1 | 21 | 38 | 10 | 0 | 0 | 0 | 52 | 18 | 0 | 0 | 0 | 29 | 14 | 9 | 24 | 0 | 12
O=C(Nc1n[nH]c2nc(-c3cccs3)c(Br)cc12)C1CC1 [SB-735297] | 13 | 0 | 0 | 0 | 0 | 0 | 0 | 0 | 0 | 0 | 0 | 0 | 25 | 0 | 13 | 0 | 26 | 0 | 0 | 21
COc1ccc(CSc2nnc(-c3ccc4ncsc4c3)o2)cc1C(F)(F)F | 5 | 10 | 4 | 0 | 9 | 0 | 0 | 14 | 12 | 0 | 0 | 0 | 0 | 3 | 36 | 28 | 0 | 7 | 0 | 0
